This note sets out measurements from PubChem BioAssay (NCI).

Among the test systems are RPMI-8226 leukemia; OVCAR-5 ovarian; OVCAR-4 ovarian; SK-OV-3 ovarian; IGROV1 ovarian; OVCAR-3 ovarian; HS 578T breast; NCI/ADR-RES ovarian; BT-549 breast; MDA-MB-435 melanoma; SW-620 colon; MCF7 breast; HCT-116 colon; HCC-2998 colon; KM12 colon; T-47D breast; OVCAR-8 ovarian.
Common to all, as to assay: NCI-60 one-dose screen, 48 h (100 = growth as untreated, 0 = no growth, -100 = all killed)
What all share (details): 10 µM unless noted

The panel holds about 83,000 compounds, 20% with a hit somewhere; the sample as a whole holds those more often.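 Single-concentration screen, 48 h exposure, 96-well plates. Endpoint: percent growth. Below 10 = active.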 Values without a mark were called inactive. The source made the active and inactive calls.

As to `CCCCCCCCCCCCCC`, the growth is 103% with RPMI-8226 leukemia; 108% with OVCAR-5 ovarian; 103% in the assay with OVCAR-4 ovarian; 104% in the assay on SK-OV-3 ovarian; 117% in the assay with IGROV1 ovarian; 122% with OVCAR-3 ovarian. Besides, the growth in the assay with HS 578T breast is 106%; in the assay on NCI/ADR-RES ovarian it was 96.9%; in the assay on BT-549 breast it was 112%; with MDA-MB-435 melanoma, 104%; in the assay on SW-620 colon it was 104%; in the assay with MCF7 breast, 91.1%. Further, the growth in the assay with HCT-116 colon was 102%; with HCC-2998 colon, 97.8%; with KM12 colon, 115%.
Regarding `FC(F)(F)c1cc(-c2nnc3n2N=C(Cl)CS3)cc(C(F)(F)F)c1`, the growth in the assay with RPMI-8226 leukemia was 95.6%; with OVCAR-5 ovarian, 114%; in the assay with OVCAR-4 ovarian, 123%; in the assay on SK-OV-3 ovarian, 99.9%; in the assay on IGROV1 ovarian it was 114%; with OVCAR-3 ovarian, 116%. In addition, the growth in the assay on HS 578T breast is 105%; in the assay with NCI/ADR-RES ovarian it was 99.1%; in the assay with T-47D breast, 84.5%; in the assay on BT-549 breast, 88.4%; in the assay on SW-620 colon, 89.7%; with MCF7 breast, 94.3%. The growth was 90.5% with HCT-116 colon and 109% in the assay on KM12 colon.
For `O=P(O)(O)C(O)(Cc1cccnc1)P(=O)(O)O`, the growth is 98.2% with RPMI-8226 leukemia; 94.6% with OVCAR-8 ovarian; 118% with OVCAR-5 ovarian; 86.9% in the assay on OVCAR-4 ovarian; 111% in the assay with SK-OV-3 ovarian; 95.8% in the assay on IGROV1 ovarian. Further, the growth is 100% in the assay with OVCAR-3 ovarian; 102% with NCI/ADR-RES ovarian; 76.6% in the assay on T-47D breast; 86.3% in the assay with BT-549 breast; 97.6% in the assay on MDA-MB-435 melanoma; 98.7% in the assay with SW-620 colon. Besides, the growth with MCF7 breast is 91.2%; in the assay on HCT-116 colon, 106%; in the assay on HCC-2998 colon, 119%; in the assay on KM12 colon, 100%.
In the case of `NC(N)=N/N=C/c1cccc(Cl)c1Cl`, the growth is 87.5% in the assay with OVCAR-8 ovarian; 85% in the assay on OVCAR-5 ovarian; 80% with SK-OV-3 ovarian; 86.5% in the assay with IGROV1 ovarian; 72.8% in the assay with OVCAR-3 ovarian; 75.7% in the assay with NCI/ADR-RES ovarian. The growth in the assay with T-47D breast is 81.5%; with BT-549 breast, 65.9%; with MDA-MB-435 melanoma, 4.26% (active); in the assay on SW-620 colon, -4.72% (active); in the assay with MCF7 breast, 17.6%; in the assay with HCT-116 colon, 67.9%. For the same compound, the growth was 7.38% (active) with HCC-2998 colon and 10.5% with KM12 colon.
On to `COc1cc2ccc(C(C)=O)cc2cc1OC`, for which the growth in the assay on RPMI-8226 leukemia was 105%; in the assay on OVCAR-5 ovarian, 92.3%; in the assay with SK-OV-3 ovarian, 95.6%; with IGROV1 ovarian, 106%; in the assay with OVCAR-3 ovarian, 100%; in the assay on HS 578T breast, 97.1%. For the same compound, the growth was 103% with NCI/ADR-RES ovarian; 93.1% in the assay with T-47D breast; 90.8% in the assay on BT-549 breast; 98.5% in the assay with SW-620 colon; 97.9% in the assay with MCF7 breast; 103% with HCT-116 colon. Besides, the growth with KM12 colon is 105%.
Consider `NNc1ccc(S(N)(=O)=O)cc1`, for which the growth is 82.4% with RPMI-8226 leukemia; 102% with OVCAR-5 ovarian; 110% in the assay on OVCAR-4 ovarian; 104% in the assay on SK-OV-3 ovarian; 110% with IGROV1 ovarian; 111% with OVCAR-3 ovarian. In addition, the growth with HS 578T breast is 110%; with NCI/ADR-RES ovarian, 94.2%; in the assay on T-47D breast, 89.4%; in the assay on BT-549 breast it was 101%; with MDA-MB-435 melanoma, 104%; in the assay with SW-620 colon, 97.3%. Besides, the growth in the assay on MCF7 breast is 98%; in the assay on HCT-116 colon, 90.7%; in the assay on HCC-2998 colon, 86.8%; with KM12 colon, 105%.
In the case of `COc1cc(CN2CCC(N3CCCC3=O)c3ccccc32)cc(OC)c1OC` (centres undefined), the growth in the assay with OVCAR-8 ovarian was 84.2%; in the assay on OVCAR-5 ovarian, 103%; in the assay with OVCAR-4 ovarian, 41.3%; in the assay with SK-OV-3 ovarian it was 100%; in the assay on IGROV1 ovarian, 90.5%; with OVCAR-3 ovarian, 100%. For the same compound, the growth is 88.3% in the assay with HS 578T breast; 67.3% in the assay on NCI/ADR-RES ovarian; 68.3% with T-47D breast; 124% in the assay on BT-549 breast; 92.3% with SW-620 colon; 70.9% with MCF7 breast. The growth in the assay with HCT-116 colon was 68.8%; in the assay with HCC-2998 colon it was 93.2%.
As for `NC(N)=N/N=C/c1ccc(Cl)cc1`, the growth with OVCAR-8 ovarian is 88.3%; with OVCAR-5 ovarian, 89.6%; in the assay with SK-OV-3 ovarian, 76.5%; in the assay with IGROV1 ovarian it was 97.6%; in the assay on OVCAR-3 ovarian, 56.8%; in the assay with HS 578T breast, 75.4%. Besides, the growth was 79.9% in the assay on NCI/ADR-RES ovarian; 91.5% with T-47D breast; 77.4% in the assay on BT-549 breast; -53.2% (active) in the assay with MDA-MB-435 melanoma; 24.5% in the assay on SW-620 colon; 23.5% in the assay with MCF7 breast. For the same compound, the growth in the assay on HCT-116 colon is 50.8%; in the assay on HCC-2998 colon, 86.8%; in the assay on KM12 colon, 15.5%.
Turning to `C=C(C)[C@@H]1CC[C@]2(C(=O)NS(=O)(=O)c3ccccc3)CC[C@]3(C)[C@H](CC[C@@H]4[C@@]5(C)CC[C@H](OC(=O)NS(=O)(=O)c6ccccc6)C(C)(C)[C@@H]5CC[C@]43C)[C@@H]12`, the growth in the assay with RPMI-8226 leukemia is -55.3% (active); in the assay on OVCAR-8 ovarian, 18.4%; in the assay with OVCAR-5 ovarian, 15.5%; in the assay with SK-OV-3 ovarian, 29.7%; in the assay with IGROV1 ovarian, 17.6%; in the assay with OVCAR-3 ovarian, -31.3% (active). In addition, the growth is 14.5% in the assay with HS 578T breast; 17.1% in the assay with NCI/ADR-RES ovarian; 1.6% (active) in the assay with T-47D breast; -0.983% (active) in the assay with BT-549 breast; 12.8% with MDA-MB-435 melanoma; 16.6% in the assay on SW-620 colon. Besides, the growth was 2.66% (active) with MCF7 breast, -44.1% (active) in the assay with HCT-116 colon, -8.69% (active) in the assay on HCC-2998 colon and 4.05% (active) in the assay on KM12 colon.
`CCCCCCCCCCCC1=NC(C)(C)CN1CCO`: the growth in the assay with OVCAR-8 ovarian is 78.1%; in the assay with OVCAR-5 ovarian, 92%; with OVCAR-4 ovarian, 72.6%; in the assay with SK-OV-3 ovarian it was 97%; in the assay on IGROV1 ovarian, 38.5%; in the assay on OVCAR-3 ovarian it was 81%. Besides, the growth in the assay on HS 578T breast was 59.3%; in the assay on NCI/ADR-RES ovarian it was 90.3%; in the assay on T-47D breast it was 65.2%; with BT-549 breast, 80.6%; with MDA-MB-435 melanoma, 8.66% (active); in the assay on SW-620 colon, 23.1%. The growth in the assay on MCF7 breast is 30.3%; with HCT-116 colon, 17.8%; in the assay with HCC-2998 colon it was -17.5% (active); in the assay with KM12 colon, 29.1%.
